What all share (test): qHTS profiling for inhibitors of Plasmodium falciparum proliferation (AID 504749); note: nearly all actives have a fitted effect of over 60% in size
Settings in all cases: P. falciparum in erythrocytes, SYBR Green DNA, 72 h; series mostly up to 28.7 µM
Background: Quantitative high-throughput screening tests each substance at several concentrations.

The test system of one experiment is CP325. The essentials: (§1)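 SYBR Green fluorescence (ex 485 nm, em 535 nm) reports parasite DNA after 72 h compound exposure of infected red cells at 0.3% parasitemia, 2.5% hematocrit; signal normalized to 0.29 uM artemisinin and vehicle wells.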
The test system of the next experiment is CP329. The essentials: as §1
In another experiment the test system is CP335. The essentials: as §1
The test system of a further experiment is DFO2036. Summed up:
as §1

The test system of a further experiment is DIV14. Summed up: as §1
The next experiment deals with DIV17. The essentials: as §1
In a further experiment the test system is DIV30. The essentials: as §1
The subject of the next experiment is Dd2. Summed up: as §1
In a further experiment the test system is ECU. The essentials: as §1
Another experiment deals with FAB9. Summed up: as §1
For a further experiment, the system named is GB4. Summed up: as §1
A further experiment concerns HB3. Summed up: as §1
In another experiment the test system is ICS. Summed up:
as §1

A further experiment concerns JCK. Summed up: as §1
For another experiment, the system named is N140. The essentials:
as §1

For another experiment, the system named is P93_24. Summed up: as §1
In a further experiment the test system is P94_40. The essentials:
as §1

A further experiment relates to PAD. The essentials:
as §1

The next experiment deals with PC15. Summed up:
as §1

In the next experiment the test system is PC26. Summed up:
as §1

The text below walks through data of PubChem BioAssay (NCATS).

Structures are written as SMILES. Inconclusive results are not listed. Activity calls are given as the source filed them. Calls come from the whole dose curve; as a rule, active = well fitted inhibition curve with a large enough effect; inconclusive = small, poorly fitted or top-dose-only effect; inactive = flat fitted curve, though single readings scatter.
Potency is the fitted concentration of half-maximal effect.

Consider `C[C@]12C=CC(=O)C=C1CC[C@@H]1[C@@H]2C(=O)C[C@@]2(C)[C@H]1CC[C@]2(O)C(=O)CO`, for which the Potency entry with CP325, in the experiment on CP329, in the experiment with CP335, in the experiment on DFO2036, in the experiment on DIV14 and in the experiment with DIV17 was “inactive” in each case. Besides, the Potency result in the experiment on DIV30, with Dd2, in the experiment on ECU, in the experiment on FAB9, in the experiment with GB4 and in the experiment on HB3 was “inactive” each time. In addition, the Potency entry in the experiment with ICS, in the experiment on JCK, in the experiment on N140, with P93_24, in the experiment on P94_40 and in the experiment on PAD was “inactive” each time. Besides, the Potency result in the experiment on PC15 and in the experiment on PC26 was “inactive” each time.
On to `CC(C)NCC(O)c1ccc(NS(C)(=O)=O)cc1` (stereo not given), for which the Potency result in the experiment with CP325, in the experiment on CP329, with CP335, in the experiment with DFO2036, in the experiment on DIV14 and in the experiment with DIV17 was “inactive” each time. Besides, the Potency result in the experiment on DIV30, with Dd2, with ECU, in the experiment with FAB9, with GB4 and in the experiment with HB3 was “inactive” each time. Further, the Potency entry in the experiment with ICS, in the experiment with JCK, with N140, in the experiment on P93_24, with P94_40 and in the experiment on PAD was “inactive” in each case. Also, the Potency entry in the experiment with PC15 and in the experiment with PC26 was “inactive” in each case.
Consider `CCc1cc(C(N)=S)ccn1`, for which the Potency result with CP325, in the experiment with CP329, in the experiment on CP335, in the experiment with DFO2036, in the experiment with DIV14 and in the experiment on DIV17 was “inactive” each time. The Potency entry with DIV30, in the experiment with Dd2, with ECU, with FAB9, in the experiment with GB4 and in the experiment with HB3 was “inactive” throughout. The Potency entry with ICS, in the experiment on JCK, with N140, in the experiment with P93_24, in the experiment on P94_40 and with PAD was “inactive” in each case. For the same molecule, the Potency entry with PC15 and in the experiment with PC26 was “inactive” each time.
As for `C#CCN[C@@H]1CCc2ccccc21`, the Potency result in the experiment on CP325, with CP329, with CP335, in the experiment with DFO2036, with DIV14 and with DIV17 was “inactive” each time. The Potency result with DIV30, in the experiment on Dd2, in the experiment with ECU, in the experiment with FAB9, in the experiment with GB4 and in the experiment with HB3 was “inactive” each time. The Potency entry in the experiment on ICS, with JCK, in the experiment on N140, in the experiment with P93_24, in the experiment with P94_40 and in the experiment on PAD was “inactive” in each case. Further, the Potency result in the experiment with PC15 and with PC26 was “inactive” each time.
With `CNC1CCCN(c2c(F)cc3c(=O)c(C(=O)O)cn(C4CC4)c3c2OC)C1` (stereo not given), the Potency result with CP325, in the experiment on CP329, in the experiment with CP335, in the experiment on DFO2036, in the experiment on DIV14 and in the experiment on DIV17 was “inactive” in each case. Further, the Potency result with DIV30, in the experiment on Dd2, in the experiment with ECU, in the experiment with FAB9, in the experiment with GB4 and in the experiment with HB3 was “inactive” in each case. For the same molecule, the Potency result in the experiment on ICS, in the experiment on JCK, in the experiment on N140, in the experiment with P93_24, with P94_40 and in the experiment with PAD was “inactive” each time. The Potency result with PC15 and with PC26 was “inactive” each time.
With `N[C@@H](C(=O)N[C@@H]1C(=O)N2C(C(=O)O)=C(Cl)CS[C@H]12)c1ccccc1`, the Potency result with CP325, in the experiment on CP329, in the experiment on CP335, in the experiment with DFO2036, with DIV14 and with DIV17 was “inactive” each time. Also, the Potency result in the experiment on DIV30, in the experiment with Dd2, with ECU, in the experiment with FAB9, in the experiment with GB4 and with HB3 was “inactive” in each case. Besides, the Potency entry in the experiment on ICS, in the experiment on JCK, with N140, in the experiment with P93_24, with P94_40 and with PAD was “inactive” in each case. In addition, the Potency entry in the experiment on PC15 and with PC26 was “inactive” throughout.
Regarding `O=c1cc(O)c(Cl)c[nH]1`, the Potency result in the experiment with CP325, in the experiment on CP329, in the experiment with CP335, in the experiment with DFO2036, in the experiment with DIV14 and in the experiment with DIV17 was “inactive” in each case. In addition, the Potency entry in the experiment on DIV30, with Dd2, with ECU, in the experiment on FAB9, in the experiment on GB4 and with HB3 was “inactive” in each case. Besides, the Potency result with ICS, in the experiment on JCK, with N140, with P93_24, with P94_40 and in the experiment with PAD was “inactive” each time. Further, the Potency entry in the experiment with PC15 and with PC26 was “inactive” each time.
Consider `NCCCC(O)(P(=O)(O)O)P(=O)(O)O`, for which the Potency result in the experiment with CP325, in the experiment with CP329, in the experiment on CP335, with DFO2036, with DIV14 and in the experiment on DIV17 was “inactive” in each case. For the same molecule, the Potency result in the experiment on DIV30, with Dd2, in the experiment with ECU, in the experiment on FAB9, in the experiment with GB4 and with HB3 was “inactive” each time. Moreover, the Potency entry in the experiment with ICS, with JCK, with N140, in the experiment on P93_24, with P94_40 and in the experiment on PAD was “inactive” throughout. Moreover, the Potency entry in the experiment with PC15 and in the experiment on PC26 was “inactive” throughout.
As for `O=C(O)c1cc(=O)[nH]c(=O)[nH]1`, the Potency entry in the experiment with CP325, in the experiment on CP329, with CP335, in the experiment with DFO2036, in the experiment on DIV14 and in the experiment on DIV17 was “inactive” throughout. For the same molecule, the Potency entry with DIV30, in the experiment with Dd2, in the experiment with ECU, with FAB9, in the experiment on GB4 and in the experiment on HB3 was “inactive” each time. Besides, the Potency entry with ICS, in the experiment with JCK, in the experiment on N140, in the experiment with P93_24, in the experiment on P94_40 and in the experiment with PAD was “inactive” in each case. The Potency entry with PC15 and in the experiment with PC26 was “inactive” throughout.
Turning to `N=C(N)c1ccc(OCCCCCOc2ccc(C(=N)N)cc2)cc1`, the Potency in the experiment on CP325 is 1070 nM (active); in the experiment on CP329 it was 849 nM (active); in the experiment with CP335, 1350 nM (active); in the experiment on DFO2036, 1000 nM (active); with DIV14, 269 nM (active); with DIV17 it was 426 nM (active). The Potency in the experiment on DIV30 is 1690 nM (active); with Dd2 it was 501 nM (active); with ECU, 2000 nM (active); in the experiment on FAB9 it was 794 nM (active); with GB4 it was 338 nM (active); with HB3, 1260 nM (active). Moreover, the Potency in the experiment on ICS is 1000 nM (active); with JCK, 2510 nM (active); with N140, 1000 nM (active); in the experiment with P93_24, 631 nM (active); in the experiment with P94_40, 1410 nM (active); in the experiment on PAD, 1410 nM (active). The Potency in the experiment on PC15 is 355 nM (active); in the experiment on PC26, 953 nM (active).
With `Nc1[nH]c(=O)ncc1F`, the Potency entry with CP325, in the experiment with CP329, with CP335, in the experiment with DFO2036, with DIV14 and in the experiment with DIV17 was “inactive” in each case. Further, the Potency result with DIV30, in the experiment with Dd2, in the experiment with ECU, with FAB9, in the experiment with GB4 and in the experiment on HB3 was “inactive” each time. The Potency result in the experiment with ICS, in the experiment on JCK, with N140, in the experiment with P93_24, in the experiment with P94_40 and in the experiment on PAD was “inactive” in each case. Also, the Potency result with PC15 and in the experiment with PC26 was “inactive” throughout.
As for `CN(C)c1ccc(C(=C2C=CC(=[N+](C)C)C=C2)c2ccc(N(C)C)cc2)cc1`, the Potency with CP325 is 478 nM (active); with CP329, 601 nM (active); in the experiment with CP335, 301 nM (active); with DFO2036, 199 nM (active); in the experiment on DIV14 it was 478 nM (active); with DIV17 it was 601 nM (active). The Potency with DIV30 is 478 nM (active); in the experiment with Dd2, 158 nM (active); with ECU, 355 nM (active); in the experiment with FAB9, 355 nM (active); in the experiment with GB4, 239 nM (active); in the experiment with HB3, 631 nM (active). Besides, the Potency in the experiment with ICS is 251 nM (active); in the experiment with JCK, 631 nM (active); in the experiment with N140, 355 nM (active); with P93_24, 316 nM (active); in the experiment on P94_40, 282 nM (active); with PAD, 355 nM (active). Moreover, the Potency was 708 nM (active) with PC15 and 849 nM (active) with PC26.
Take `COc1cc(NCc2ccc3nc(N)nc(N)c3c2C)cc(OC)c1OC`: the Potency is 953 nM (active) in the experiment with CP325; 379 nM (active) in the experiment on CP329; 151 nM (active) with CP335; 355 nM (active) in the experiment with DFO2036; 169 nM (active) in the experiment with DIV14; 239 nM (active) in the experiment on DIV17. In addition, the Potency with DIV30 was 4780 nM (active); with Dd2, 631 nM (active); with ECU, 5 nM (active); with FAB9, 4.5 nM (active); in the experiment with GB4 it was 1.5 nM (active); in the experiment with HB3, 31.6 nM (active). The Potency with ICS is 794 nM (active); in the experiment on JCK, 7080 nM (active); with N140, 447 nM (active); in the experiment on P93_24 it was 398 nM (active); with P94_40, 891 nM (active); in the experiment with PAD, 316 nM (active). The Potency was 316 nM (active) in the experiment with PC15 and 675 nM (active) in the experiment on PC26.
